{
  "source": "PubChem BioAssay AID493169",
  "about": "(National Center for Advancing Translational Sciences (NCATS), 2011)",
  "note": "Inconclusive results are not listed. Where a call stands in place of a potency, no number is given. The source made the active and inactive calls. The call rests on the fitted dose curve; in most records, active means well fitted inhibition curve with a large enough effect; inconclusive means small, poorly fitted or top-dose-only effect; inactive means flat fitted curve, though single readings scatter. Potency means the concentration at half of the fitted maximal effect.",
  "data": [
    {"assay": "CHOP2 Reporter Counterscreen Assay for Inhibitors of Ubiquitin-specific Protease USP2a;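 further: activated enterokinase alone at 50 pM in a cell-free format rather than USP2a or CHOP2; nearly all actives have a fitted effect of over 55% in size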", "details": "purified enterokinase, fluorogenic substrate, 485/531 nm; series mostly up to 38.3 µM", "outline": "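Cell-free counterscreen with pre-activated enterokinase alone (50 pM final) in 20mM Tris-HCl pH 8.0, 2mM CaCl2, 2mM beta-mercaptoethanol, 0.05% CHAPS; compound preincubation 30 min RT, reporter substrate 25nM final, fluorescence read after 10 min (Ex 485/Em 531).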", "values": [
      {"molecule": "COc1ccc(NC(=S)NC(=O)/C=C/c2ccco2)cc1", "Potency": "inactive"},
      {"molecule": "O=C(C[n+]1cccc(C(=O)N/N=C/c2ccc(Br)cc2)c1)c1ccccc1", "Potency": "inactive"},
      {"molecule": "Cc1ccc(C2=[N+]([O-])C(C)N(O)C2(C)C)o1", "note": "(stereo not given)", "Potency": "inactive"},
      {"molecule": "O=C1c2ccccc2C(=O)N1CCC1=CCCCC1", "Potency": "inactive"},
      {"molecule": "N=c1sccn1CC(=O)Nc1ccc(S(=O)(=O)N2CCOCC2)cc1", "Potency": "inactive"},
      {"molecule": "O=c1oc2ccccc2n1Cn1c(=O)oc2ccccc21", "Potency": "inactive"},
      {"molecule": "COc1ccc(-n2c(O)c(/C=N/n3cnnc3)c3ccccc3c2=O)cc1", "Potency": "inactive"},
      {"molecule": "CCCCC1CCC(C(=O)Nc2ccc(S(=O)(=O)Nc3nccs3)cc2)CC1", "note": "(stereo not given)", "Potency": "inactive"},
      {"molecule": "Cc1nc2cc3ccccc3cc2c(=O)[nH]1", "Potency": "inactive"},
      {"molecule": "CC(C)C(=O)N=c1sc2cc(F)cc(F)c2n1C", "Potency": "inactive"},
      {"molecule": "COc1ccc(OC)c(Nc2ccc(Nc3cc(OC)ccc3OC)nn2)c1", "Potency": "inactive"},
      {"molecule": "CN(C)CCCN1C(=O)C(=O)/C(=C(/O)c2ccncc2)C1c1cccnc1", "note": "(stereo not given)", "Potency": "inactive"},
      {"molecule": "COCc1cc(C)nc(SCC[N+](C)(C)CC(=O)Nc2cccc(C(F)(F)F)c2)c1C#N", "Potency": "inactive"},
      {"molecule": "O=C(Nc1ccccc1)Nc1snnc1C(=O)Nc1cccc(O)c1", "Potency": "inactive"},
      {"molecule": "Cc1ccc(N=C2NC(=O)/C(=C/C=C/c3ccco3)S2)cc1C", "Potency": "8.91 µM (active)"},
      {"molecule": "Clc1ccc2c(N/N=C/c3ccc(Br)cc3)ccnc2c1", "Potency": "7.94 µM (active)"},
      {"molecule": "CC(=O)c1ccc2c(c1)C1C=CCC1C(C(=O)O)N2", "note": "(stereo not given)", "Potency": "11.2 µM (active)"},
      {"molecule": "COc1ccc(CNS(=O)(=O)c2ccc(S(=O)(=O)N3CCCCC3)cc2)cc1", "Potency": "inactive"},
      {"molecule": "Cc1c(O)c(CN2CCCC2)cc2c3c(c(=O)oc12)CCC3", "Potency": "inactive"},
      {"molecule": "CCCCCCCCCCOC(=O)Cn1c(COc2ccccc2C)[n+](C)c2ccccc21", "Potency": "5.62 µM (active)"},
      {"molecule": "Cc1ccccc1OCc1nc2ccccc2c(=O)n1N", "Potency": "inactive"},
      {"molecule": "Cc1ccc(C2=N/C(=C\\c3c(C)nn(-c4ccccc4)c3N3CCCC3)C(=O)O2)cc1", "Potency": "inactive"},
      {"molecule": "COc1cc(-c2nc(-c3ccc4c(c3)-c3ccccc3S4(=O)=O)c(-c3ccccc3)[nH]2)cc(OC)c1O", "Potency": "inactive"},
      {"molecule": "COc1ccccc1C(=O)N1CCN=C1SC", "Potency": "inactive"},
      {"molecule": "C[C@H](CO)N1C[C@H](C)[C@@H](CN(C)S(=O)(=O)c2ccc(Cl)cc2)Oc2ccc(NS(=O)(=O)c3ccccc3)cc2CC1=O", "Potency": "inactive"},
      {"molecule": "COc1ccccc1N1C(=O)CC(N2CCc3ccccc32)C1=O", "note": "(stereo not given)", "Potency": "inactive"},
      {"molecule": "O=C(Nc1ccccc1)c1cc(Cl)nc2ccccc12", "Potency": "inactive"},
      {"molecule": "CN(C)c1cccc(C(=O)NNC(=O)C23CC4CC(CC(C4)C2)C3)c1", "Potency": "inactive"},
      {"molecule": "c1ccc(Nc2c3c(nc4ncnn24)CCC3)cc1", "Potency": "inactive"},
      {"molecule": "CC(=O)c1cccc(NC(=O)C(C)OC(=O)c2cc(=O)[nH]c3ccccc23)c1", "note": "(stereo not given)", "Potency": "1 µM (active)"},
      {"molecule": "O=C(CCn1c(=O)c2ccccc2n(Cc2ccccc2)c1=O)NCc1ccc2c(c1)OCO2", "Potency": "inactive"},
      {"molecule": "CSc1ncccc1C(=O)OCC(=O)N1CCOCC1", "Potency": "inactive"},
      {"molecule": "CC12CN3CC(C)(CN(C1)C3c1ccc(Cl)cc1Cl)C2O", "note": "(stereo not given)", "Potency": "inactive"},
      {"molecule": "COc1ccc(OCC(=O)NCCNC(=O)c2cccnc2)cc1", "Potency": "inactive"},
      {"molecule": "CCOC(=O)C1CCN(C(=O)COC(=O)c2c(C)c(CC)nc3ccccc23)CC1", "Potency": "inactive"},
      {"molecule": "O=C(CSc1nc2ccccc2s1)NCCCN1CCOCC1", "Potency": "inactive"},
      {"molecule": "O=C(COc1ccccc1)Nc1nnc(-c2ccc(Cl)s2)o1", "Potency": "inactive"},
      {"molecule": "COc1ccc(-c2nc(C#N)c(NCC3CCCO3)o2)cc1OC", "note": "(stereo not given)", "Potency": "inactive"},
      {"molecule": "O=C(OCc1ccccc1)C1CCCN1C(=O)c1cccs1", "note": "(stereo not given)", "Potency": "inactive"},
      {"molecule": "COc1cccc(NC(=O)Cc2ccccc2)c1", "Potency": "inactive"}
    ]}
  ]
}
